# From PubChem BioAssay (NCI)
# Compounds without any hit were thinned out: in the full panel of roughly 79,000, 15% have a hit. A number with no mark means an inactive call. The source made the active and inactive calls. Cut-off read from the data, not from the text of the source: active = growth inhibition above about 70%; inactive = the rest.
# Assays:
# [1] = NCI Yeast Anticancer Drug Screen. Data for the rad52 strain (AID 147);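 note: 0% = growth of vehicle-treated control cultures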; conditions: S. cerevisiae rad52 mutant growth inhibition, hits give high values
# Summary of the method: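 Inhibition of yeast growth, referenced to vehicle controls, was the measured output for a strain with defective DNA damage repair.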
# [2] = NCI Yeast Anticancer Drug Screen. Data for the wt1 strain (AID 149);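 note: 0% = growth of vehicle-treated wt1 cultures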; conditions: S. cerevisiae wt1 strain (SPY 50644) growth inhibition, hits give high values
# Summary of the method: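 wt1 strain grown with compound or vehicle; inhibition taken from the growth difference.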
# [3] = NCI Yeast Anticancer Drug Screen. Data for the rad50EPP+ strain (AID 151);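 note: 0% = growth of vehicle-treated control cultures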; conditions: S. cerevisiae rad50 mutant strain, hits give high values
# Summary of the method: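 Genetically defined yeast (rad50EPP+, DNA damage repair alteration) is grown with compound, and inhibition of growth is expressed relative to vehicle-treated controls.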
# [4] = NCI Yeast Anticancer Drug Screen. Data for the mgt1 strain (AID 153); conditions: S. cerevisiae mgt1 mutant growth inhibition, hits give high values
# Summary of the method: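 In the mgt1 strain, test compounds were added and growth inhibition was determined relative to vehicle-treated controls.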
# [5] = NCI Yeast Anticancer Drug Screen. Data for the rad50 strain (AID 155);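 note: 0% = growth of vehicle-only cultures of the same strain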; conditions: S. cerevisiae rad50 strain growth inhibition, hits give high values
# Summary of the method: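 DNA repair mutant yeast, compound exposure, growth read-out; inhibition is taken relative to vehicle.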
# [6] = NCI Yeast Anticancer Drug Screen. Data for the mec2-1 strain (AID 157); conditions: S. cerevisiae mec2-1 strain, hits give high values
# Summary of the method: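 Each compound was tested on mec2-1 yeast, a strain altered in DNA damage repair or cell cycle control. Growth inhibition is reported relative to vehicle.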
# [7] = NCI Yeast Anticancer Drug Screen. Data for the rad14 strain (AID 159);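 note: 0% = growth of vehicle-treated control cultures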; conditions: S. cerevisiae rad14 strain growth inhibition, hits give high values
# Summary of the method: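 DNA repair-defective yeast, compound-exposed; % growth inhibition derived by comparison with vehicle-treated controls.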
# [8] = NCI Yeast Anticancer Drug Screen. Data for the sgs1 mgt1 strain (AID 161);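 note: 0% = growth of cultures given vehicle only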; conditions: S. cerevisiae sgs1 mgt1 strain, hits give high values
# Summary of the method: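 Read-out: growth inhibition vs vehicle controls. Cells: mutant yeast strain deficient in DNA damage repair.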
# [9] = NCI Yeast Anticancer Drug Screen. Data for the CLN2oe strain (AID 163);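 note: 0% = growth of vehicle-only control cultures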; conditions: S. cerevisiae CLN2oe strain, hits give high values
# Summary of the method: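 First, the altered yeast strain was treated with each compound; second, its growth was measured; finally, inhibition was derived by comparison with vehicle controls.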
# [10] = NCI Yeast Anticancer Drug Screen. Data for the cln2 rad14 strain (AID 165);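 note: 0% = growth equal to vehicle treated cultures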; conditions: S. cerevisiae cln2 rad14 strain, hits give high values
# Summary of the method: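 Test compounds were added to cln2 rad14 yeast cultures; inhibition of growth was then determined by comparison with vehicle treatment.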
# [11] = NCI Yeast Anticancer Drug Screen. Data for the bub3 strain (AID 167); conditions: S. cerevisiae bub3 mutant strain, hits give high values
# Summary of the method: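 In this screen, a yeast mutant lacking normal mitotic checkpoint function is challenged with compound. Relative growth versus vehicle gives the inhibition value.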
# [12] = NCI Yeast Anticancer Drug Screen. Data for the wt2 strain (AID 169);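 note: 0% = growth of vehicle-treated yeast cultures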; conditions: S. cerevisiae wt2 strain growth inhibition, hits give high values
# Summary of the method: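 The panel's yeast strains carry defined changes in DNA repair or cell cycle genes. Each strain is grown with compound, and growth loss is scored relative to vehicle.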
# [13] = NCI Yeast Anticancer Drug Screen. Data for the mlh1 strain (AID 171);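 note: 0% = growth of vehicle-treated control cultures of the same strain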; conditions: S. cerevisiae mlh1 strain growth inhibition, hits give high values
# Summary of the method: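 Inhibition values reflect reduced yeast growth in the presence of compound, referenced to vehicle controls, using a strain chosen for its alteration in DNA repair or cell cycle control.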
# [14] = NCI Yeast Anticancer Drug Screen. Data for the sgs1 strain (AID 173);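 note: 0% = growth of vehicle-only control cultures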; conditions: S. cerevisiae sgs1 mutant, hits give high values
# Summary of the method: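 Vehicle-treated cultures served as reference for growth inhibition of a yeast strain altered in DNA damage repair or cell cycle control after compound exposure.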
# [15] = NCI Yeast Anticancer Drug Screen. Data for the mlh1 rad18 strain (AID 175); conditions: S. cerevisiae mlh1 rad18 strain growth inhibition, hits give high values
# Summary of the method: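 Inhibition values reflect reduced growth of mutant yeast versus vehicle-treated controls following compound exposure; the mutations affect DNA damage repair.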
# [16] = NCI Yeast Anticancer Drug Screen. Data for the rad18 strain (AID 177); conditions: S. cerevisiae rad18 mutant growth inhibition, hits give high values
# Summary of the method: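 Steps: expose repair-mutant yeast to compound; measure growth; express as inhibition relative to vehicle control.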
# [17] = at 5.0 µM (retest, dose inferred, filed as 0.5)
# [18] = at 50.0 µM (retest, dose inferred, filed as 5.0)
smiles,measurement,setting,value
CCc1cccc(C(C)C)c1NC1=C([n+]2ccc(C)cc2)C(=O)c2ccccc2C1=O,growth inhibition,[1]; at 1.2 µM,2%
same,growth inhibition,[1]; at 3.7 µM,5%
same,growth inhibition,[1]; at 11.0 µM,12%
same,growth inhibition,[1]; at 33.0 µM,42%
same,growth inhibition,[1]; at 100.0 µM,83% (active)
same,growth inhibition,[2]; at 1.2 µM,-2%
same,growth inhibition,[2]; at 3.7 µM,-2%
same,growth inhibition,[2]; at 11.0 µM,-4%
same,growth inhibition,[2]; at 33.0 µM,-3%
same,growth inhibition,[2]; at 100.0 µM,6%
same,growth inhibition,[3]; at 1.2 µM,0%
same,growth inhibition,[3]; at 3.7 µM,7%
same,growth inhibition,[3]; at 11.0 µM,17%
same,growth inhibition,[3]; at 33.0 µM,31%
same,growth inhibition,[3]; at 100.0 µM,38%
same,growth inhibition,[4]; at 1.2 µM,0%
same,growth inhibition,[4]; at 3.7 µM,-1%
same,growth inhibition,[4]; at 11.0 µM,-1%
same,growth inhibition,[4]; at 33.0 µM,4%
same,growth inhibition,[4]; at 100.0 µM,11%
same,growth inhibition,[5]; at 1.2 µM,-2%
same,growth inhibition,[5]; at 3.7 µM,0%
same,growth inhibition,[5]; [17],37%
same,growth inhibition,[5]; at 11.0 µM,25%
same,growth inhibition,[5]; at 33.0 µM,63%
same,growth inhibition,[5]; [18],87% (active)
same,growth inhibition,[5]; at 50.0 µM,89.1% (active)
same,growth inhibition,[5]; at 100.0 µM,81% (active)
same,growth inhibition,[6]; at 1.2 µM,-1%
same,growth inhibition,[6]; at 3.7 µM,-3%
same,growth inhibition,[6]; [17],10%
same,growth inhibition,[6]; at 11.0 µM,11%
same,growth inhibition,[6]; at 33.0 µM,1%
same,growth inhibition,[6]; [18],65%
same,growth inhibition,[6]; at 50.0 µM,63.1%
same,growth inhibition,[6]; at 100.0 µM,17%
same,growth inhibition,[7]; at 1.2 µM,-1%
same,growth inhibition,[7]; at 3.7 µM,4%
same,growth inhibition,[7]; at 11.0 µM,4%
same,growth inhibition,[7]; at 33.0 µM,5%
same,growth inhibition,[7]; at 100.0 µM,21%
same,growth inhibition,[8]; [17],-3%
same,growth inhibition,[8]; [18],36%
same,growth inhibition,[8]; at 50.0 µM,41.2%
same,growth inhibition,[9]; at 1.2 µM,-3%
same,growth inhibition,[9]; at 3.7 µM,-2%
same,growth inhibition,[9]; at 11.0 µM,1%
same,growth inhibition,[9]; at 33.0 µM,-2%
same,growth inhibition,[9]; at 100.0 µM,11%
same,growth inhibition,[10]; [17],-6%
same,growth inhibition,[10]; [18],32%
same,growth inhibition,[10]; at 50.0 µM,12.7%
same,growth inhibition,[11]; at 1.2 µM,-8%
same,growth inhibition,[11]; at 3.7 µM,-4%
same,growth inhibition,[11]; [17],5%
same,growth inhibition,[11]; at 11.0 µM,1%
same,growth inhibition,[11]; at 33.0 µM,5%
same,growth inhibition,[11]; [18],61%
same,growth inhibition,[11]; at 50.0 µM,41.5%
same,growth inhibition,[11]; at 100.0 µM,25%
same,growth inhibition,[12]; at 1.2 µM,-2%
same,growth inhibition,[12]; at 3.7 µM,-2%
same,growth inhibition,[12]; at 11.0 µM,-2%
same,growth inhibition,[12]; at 33.0 µM,1%
same,growth inhibition,[12]; at 100.0 µM,6%
same,growth inhibition,[13]; at 1.2 µM,-4%
same,growth inhibition,[13]; at 3.7 µM,-6%
same,growth inhibition,[13]; at 11.0 µM,-4%
same,growth inhibition,[13]; at 33.0 µM,2%
same,growth inhibition,[13]; at 100.0 µM,9%
same,growth inhibition,[14]; at 1.2 µM,-3%
same,growth inhibition,[14]; at 3.7 µM,-3%
same,growth inhibition,[14]; at 11.0 µM,-2%
same,growth inhibition,[14]; at 33.0 µM,-2%
same,growth inhibition,[14]; at 100.0 µM,18%
same,growth inhibition,[15]; [17],-4%
same,growth inhibition,[15]; [18],24%
same,growth inhibition,[15]; at 50.0 µM,61.5%
same,growth inhibition,[16]; at 1.2 µM,0%
same,growth inhibition,[16]; at 3.7 µM,-3%
same,growth inhibition,[16]; at 11.0 µM,0%
same,growth inhibition,[16]; at 33.0 µM,1%
same,growth inhibition,[16]; at 100.0 µM,17%
COc1cccc2c1C(=O)c1c(O)c3c(c(O)c1C2=O)C[C@@](O)(C(C)=O)C[C@@H]3OC1CC(N)C(OC2CC(O)C(O)C(C)O2)C(C)O1 (stereo partly specified),growth inhibition,[1]; at 1.2 µM,16%
same,growth inhibition,[1]; at 3.7 µM,12%
same,growth inhibition,[1]; at 11.0 µM,15%
same,growth inhibition,[1]; at 33.0 µM,27%
same,growth inhibition,[1]; at 100.0 µM,59%
same,growth inhibition,[2]; at 1.2 µM,-26%
same,growth inhibition,[2]; at 3.7 µM,-25%
same,growth inhibition,[2]; at 11.0 µM,-7%
same,growth inhibition,[2]; at 33.0 µM,-15%
same,growth inhibition,[2]; at 100.0 µM,-2%
same,growth inhibition,[3]; at 1.2 µM,11%
same,growth inhibition,[3]; at 3.7 µM,8%
same,growth inhibition,[3]; at 11.0 µM,10%
same,growth inhibition,[3]; at 33.0 µM,18%
same,growth inhibition,[3]; at 100.0 µM,38%
same,growth inhibition,[4]; at 1.2 µM,-22%
same,growth inhibition,[4]; at 3.7 µM,-22%
same,growth inhibition,[4]; at 11.0 µM,-18%
same,growth inhibition,[4]; at 33.0 µM,-14%
same,growth inhibition,[4]; at 100.0 µM,-17%
same,growth inhibition,[5]; at 1.2 µM,1%
same,growth inhibition,[5]; at 3.7 µM,10%
same,growth inhibition,[5]; [17],36%
same,growth inhibition,[5]; at 11.0 µM,17%
same,growth inhibition,[5]; at 33.0 µM,28%
same,growth inhibition,[5]; [18],83% (active)
same,growth inhibition,[5]; at 50.0 µM,76.8% (active)
same,growth inhibition,[5]; at 100.0 µM,59%
same,growth inhibition,[6]; at 1.2 µM,-25%
same,growth inhibition,[6]; at 3.7 µM,-20%
same,growth inhibition,[6]; [17],5%
same,growth inhibition,[6]; at 11.0 µM,-24%
same,growth inhibition,[6]; at 33.0 µM,-17%
same,growth inhibition,[6]; [18],33%
same,growth inhibition,[6]; at 50.0 µM,49.1%
same,growth inhibition,[6]; at 100.0 µM,-8%
same,growth inhibition,[7]; at 1.2 µM,-10%
same,growth inhibition,[7]; at 3.7 µM,-11%
same,growth inhibition,[7]; at 11.0 µM,-9%
same,growth inhibition,[7]; at 33.0 µM,-1%
same,growth inhibition,[7]; at 100.0 µM,15%
same,growth inhibition,[8]; [17],14%
same,growth inhibition,[8]; [18],44%
same,growth inhibition,[8]; at 50.0 µM,39.8%
same,growth inhibition,[9]; at 1.2 µM,-14%
same,growth inhibition,[9]; at 3.7 µM,-10%
same,growth inhibition,[9]; at 11.0 µM,-12%
same,growth inhibition,[9]; at 33.0 µM,-6%
same,growth inhibition,[9]; at 100.0 µM,6%
same,growth inhibition,[10]; [17],19%
same,growth inhibition,[10]; [18],78% (active)
same,growth inhibition,[10]; at 50.0 µM,57.8%
same,growth inhibition,[11]; at 1.2 µM,-30%
same,growth inhibition,[11]; at 3.7 µM,-26%
same,growth inhibition,[11]; [17],4%
same,growth inhibition,[11]; at 11.0 µM,-31%
same,growth inhibition,[11]; at 33.0 µM,-23%
same,growth inhibition,[11]; [18],37%
same,growth inhibition,[11]; at 50.0 µM,42.4%
same,growth inhibition,[11]; at 100.0 µM,-6%
same,growth inhibition,[12]; at 1.2 µM,-57%
same,growth inhibition,[12]; at 3.7 µM,-65%
same,growth inhibition,[12]; at 11.0 µM,-54%
same,growth inhibition,[12]; at 33.0 µM,-28%
same,growth inhibition,[12]; at 100.0 µM,2%
same,growth inhibition,[13]; at 1.2 µM,-25%
same,growth inhibition,[13]; at 3.7 µM,-15%
same,growth inhibition,[13]; at 11.0 µM,-17%
same,growth inhibition,[13]; at 33.0 µM,-6%
same,growth inhibition,[13]; at 100.0 µM,-3%
same,growth inhibition,[14]; at 1.2 µM,-2%
same,growth inhibition,[14]; at 3.7 µM,-4%
same,growth inhibition,[14]; at 11.0 µM,-11%
same,growth inhibition,[14]; at 33.0 µM,-8%
same,growth inhibition,[14]; at 100.0 µM,0%
same,growth inhibition,[15]; [17],18%
same,growth inhibition,[15]; [18],48%
same,growth inhibition,[15]; at 50.0 µM,51.3%
same,growth inhibition,[16]; at 1.2 µM,-8%
same,growth inhibition,[16]; at 3.7 µM,-17%
same,growth inhibition,[16]; at 11.0 µM,-32%
same,growth inhibition,[16]; at 33.0 µM,-21%
same,growth inhibition,[16]; at 100.0 µM,-2%
